The supplement of paper PMC13380429

Test system: Vero E6 infected with SARS-CoV-2
Assay: inhibition of SARS-CoV-2 cytopathic effect; higher = more antiviral protection, active = above 15
Conditions: 48 h

Compound	inhibition of SARS-CoV-2 cytopathic effect (1 nM)	inhibition of SARS-CoV-2 cytopathic effect (8.33 nM)	inhibition of SARS-CoV-2 cytopathic effect (100 nM)	inhibition of SARS-CoV-2 cytopathic effect (833.33 nM)	inhibition of SARS-CoV-2 cytopathic effect (10000 nM)
CCCCCCc1ccc(O)cc1O.Nc1c2ccccc2nc2ccccc12 [acrisorcin]	1.59% (inactive)	2.93% (inactive)	1.22% (inactive)	3.53% (inactive)	-18.5% (inactive)
CN1CCc2c(c3ccccc3n2Cc2ccc(C(=O)NO)cc2)C1 [tubastatin-A]	-0.32% (inactive)	0.16% (inactive)	1.09% (inactive)	-1.27% (inactive)	-6.46% (inactive)
O=C(O)c1ccccc1-c1ccc(C(F)(F)F)cc1 [xenalipin]	-4.08% (inactive)	1.65% (inactive)	4.8% (inactive)	4.27% (inactive)	-2.23% (inactive)
CCCC(=O)O[C@]1(C(=O)CO)CC[C@H]2[C@@H]3CCC4=CC(=O)CC[C@]4(C)[C@H]3[C@@H](O)C[C@@]21C [hydrocortisone-butyrate]	-1.77% (inactive)	1.01% (inactive)	3.36% (inactive)	5.42% (inactive)	0.11% (inactive)
C/C=C1\[C@H]2C=C(C)C[C@]1(N)c1ccc(=O)[nH]c1C2 [(-)-Huperzine A]	0.37% (inactive)	2.1% (inactive)	0.96% (inactive)	-0.65% (inactive)	-0.5% (inactive)
Cc1ccc(NC(=O)c2ccc(CN3CCN(C)CC3)cc2)cc1Nc1nccc(-c2cccnc2)n1 [imatinib]	2.28% (inactive)	1.75% (inactive)	5.42% (inactive)	7.15% (inactive)	20.1% (active)
CN(Cc1ccccc1)C(=O)[C@H](Cc1ccc2ccccc2c1)NC(=O)[C@@H]1CCCN1C(=O)Nc1ccccc1[N+](=O)[O-]	-0.58% (inactive)	2.06% (inactive)	3.45% (inactive)	5.13% (inactive)	1.31% (inactive)
COc1cc(N)c(Cl)cc1C(=O)NC1CN2CCC1CC2 (stereo not given) [zacopride]	0.12% (inactive)	-0.23% (inactive)	-1.28% (inactive)	-2.33% (inactive)	-4.26% (inactive)
COCCOC(=O)C1=C(C)NC(C)=C(C(=O)OC/C=C/c2ccccc2)C1c1cccc([N+](=O)[O-])c1 (stereo not given) [cilnidipine]	-1.01% (inactive)	-0.52% (inactive)	0.89% (inactive)	0.38% (inactive)	7.9% (inactive)
CN(C(=O)Cc1ccc(Cl)c(Cl)c1)[C@H](CN1CCCC1)c1ccccc1	4.62% (inactive)	6.47% (inactive)	6.09% (inactive)	-0.24% (inactive)	34.8% (active)
CSc1ccccc1Nc1nc(N2CCNCC2)nc2c(NCC3CC3)ncnc12	1.44% (inactive)	1.6% (inactive)	1.17% (inactive)	0.92% (inactive)	-33.2% (inactive)
N[C@@H](CCC(=O)N[C@@H](CSN=O)C(=O)NCC(=O)O)C(=O)O [S-nitrosoglutathione]	0.29% (inactive)	0.8% (inactive)	-1.28% (inactive)	-3.1% (inactive)	-0.66% (inactive)
c1ccc(CN(CC2=NCCN2)c2ccccc2)cc1 [antazoline]	-3.99% (inactive)	-2.45% (inactive)	-2.58% (inactive)	-1.01% (inactive)	-3.78% (inactive)
O=C(OCCN1CCOCC1)C1(c2ccccc2)CCCCC1	3.24% (inactive)	2.9% (inactive)	1.04% (inactive)	4.21% (inactive)	1.59% (inactive)
COc1ccc(Nc2ccn(-c3ccccc3)n2)cc1	2.12% (inactive)	1.12% (inactive)	3.85% (inactive)	3.51% (inactive)	4.1% (inactive)
CN(C)CCc1c[nH]c2ccc(CS(=O)(=O)N3CCCC3)cc12 [almotriptan]	-0.13% (inactive)	1.33% (inactive)	-0.24% (inactive)	0.04% (inactive)	-2.87% (inactive)
C[C@H](O)[C@H](O)[C@H]1CNc2nc(N)[nH]c(=O)c2N1 [sapropterin]	-2.03% (inactive)	2.62% (inactive)	1% (inactive)	0.55% (inactive)	-1.44% (inactive)
CC(=O)O[C@H]1C[C@@H]2CC[C@@H]3[C@H](CC[C@@]4(C)[C@H]3C[C@H](N3CC[N+](C)(C)CC3)[C@@H]4OC(C)=O)[C@@]2(C)C[C@@H]1N1CC[N+](C)(C)CC1 [pipecuronium]	-1.2% (inactive)	-0.41% (inactive)	-0.11% (inactive)	-1.81% (inactive)	-1.58% (inactive)
CCCN(C/C=C/I)C1CCc2cccc(O)c2C1 (stereo not given) [8-hydroxy-PIPAT]	3.48% (inactive)	1.88% (inactive)	3.63% (inactive)	3.07% (inactive)	-2.66% (inactive)
Nc1ccn([C@@H]2O[C@H](CO)[C@@H](O)[C@@H]2O)c(=O)n1 [cytarabine]	-0.13% (inactive)	2.91% (inactive)	2.21% (inactive)	-1% (inactive)	-2.58% (inactive)
CCOc1ccc(NC(=S)N2CCC(C(O)(c3ccccc3)c3ccccc3)CC2)cc1	-2.59% (inactive)	-1.73% (inactive)	-2.48% (inactive)	-3.52% (inactive)	-4.05% (inactive)

Compound	inhibition of SARS-CoV-2 cytopathic effect (1 nM)	inhibition of SARS-CoV-2 cytopathic effect (8.33 nM)	inhibition of SARS-CoV-2 cytopathic effect (100 nM)	inhibition of SARS-CoV-2 cytopathic effect (833.33 nM)	inhibition of SARS-CoV-2 cytopathic effect (10000 nM)
O=[N+]([O-])c1ccc2c(c1)S(=O)(=O)C=C2 [stattic]	-2.62% (inactive)	-2.1% (inactive)	-5.02% (inactive)	5.41% (inactive)	-2.07% (inactive)
CCCCCCCCCCCCCCOC(=O)c1cccnc1 [myristyl-nicotinate]	0.94% (inactive)	2.86% (inactive)	0.68% (inactive)	1.76% (inactive)	1.2% (inactive)
O=C(O)c1ccccc1S [o-mercapto-benzoic-acid]	-1.65% (inactive)	-0.03% (inactive)	0.12% (inactive)	-2.81% (inactive)	-0.55% (inactive)
COC(=O)CCC(=O)CN [methyl-aminolevulinate]	2.97% (inactive)	2.46% (inactive)	1.49% (inactive)	3.55% (inactive)	5.12% (inactive)
O=c1oc2ccccc2c(O)c1Cc1c(O)c2ccccc2oc1=O [dicoumarol]	0.87% (inactive)	0.88% (inactive)	-0.82% (inactive)	1.35% (inactive)	3.32% (inactive)
NC(=O)c1cccc(-c2cccc(OC(=O)NC3CCCCC3)c2)c1	1.14% (inactive)	3.25% (inactive)	1.96% (inactive)	1.41% (inactive)	1.6% (inactive)
COC(=O)C1=C(C)NC(C)=C(C(=O)NCCCN2CCC(c3ccccc3)(c3ccccc3)CC2)C1c1ccc([N+](=O)[O-])cc1 (stereo not given)	1.77% (inactive)	1.95% (inactive)	0.45% (inactive)	0.78% (inactive)	48.8% (active)
Cc1csc(NC(=O)CSc2ccc(-c3ccccc3)nn2)n1	6.45% (inactive)	-1.88% (inactive)	-1.71% (inactive)	-1.48% (inactive)	12.2% (inactive)
NCC(=O)CCC(=O)O [5-aminolevulinic-acid]	1.18% (inactive)	1.35% (inactive)	-3.53% (inactive)	-0.73% (inactive)	0.28% (inactive)
CC[C@@]1(O)C(=O)OCc2c1cc1n(c2=O)Cc2cc3cc(O)ccc3nc2-1 [10-hydroxycamptothecin]	-0.65% (inactive)	-0.13% (inactive)	-3.85% (inactive)	-12.8% (inactive)	-13.8% (inactive)
CC(CCc1ccccc1)NCC(O)c1ccc(O)c(C(N)=O)c1 (stereo not given) [labetalol]	-0.33% (inactive)	0.13% (inactive)	0.47% (inactive)	0.67% (inactive)	-2.41% (inactive)
Fc1ccc([C@@H]2CCNC[C@H]2COc2ccc3c(c2)OCO3)cc1 [paroxetine]	-4.2% (inactive)	-2.01% (inactive)	-2.05% (inactive)	-1.89% (inactive)	-13.1% (inactive)
Ic1cncc(OC[C@@H]2CCN2)c1	0.24% (inactive)	-0.44% (inactive)	0.14% (inactive)	1.07% (inactive)	-0.56% (inactive)
CCC(=O)NC[C@@H]1C[C@H]1c1cccc2c1CCO2 [tasimelteon]	-0.84% (inactive)	1.68% (inactive)	-0.1% (inactive)	0.64% (inactive)	-1.54% (inactive)
Cc1cccc(C(C)c2c[nH]cn2)c1C (stereo not given) [medetomidine]	0.12% (inactive)	-1.31% (inactive)	-1.87% (inactive)	-1.95% (inactive)	-1.68% (inactive)
CC(O)(CS(=O)(=O)c1ccc(F)cc1)C(=O)Nc1ccc(C#N)c(C(F)(F)F)c1 (stereo not given) [bicalutamide]	-2.58% (inactive)	-1.35% (inactive)	0.77% (inactive)	-0.42% (inactive)	-0.92% (inactive)
O=C1OC2(c3ccccc31)c1cc(I)c(O)c(I)c1Oc1c2cc(I)c(O)c1I [erythrosine]	-2.4% (inactive)	-1.04% (inactive)	-2.6% (inactive)	-4.79% (inactive)	-12.8% (inactive)
Cc1nc2c(OCc3ccccc3)cccn2c1CC#N	-1.06% (inactive)	0.99% (inactive)	2.87% (inactive)	0.07% (inactive)	1.07% (inactive)
CCCOc1ccc2[nH]cc(C3=CCNCC3)c2n1	2.78% (inactive)	1.38% (inactive)	-1.41% (inactive)	2.78% (inactive)	-1.56% (inactive)
N[C@@H](CCC(=O)N[C@@H](CS)C(=O)NCC(=O)O)C(=O)O [glutathione]	0.94% (inactive)	0.93% (inactive)	1.6% (inactive)	-0.69% (inactive)	1.39% (inactive)
